103 compounds from ChEMBL document CHEMBL4513216, “Probing the Open Global Health Chemical Diversity Library for Multistage-Active Starting Points for Next-Generation Antimalarials” (ACS Infect Dis, 2020) can be followed below.

Screen size: about 69,000 compounds; about 8,600 (12%) showed an effect of 50% or more. The entries come from a sample that favours strong results as a whole.

The test system of the experiment is Plasmodium berghei. In words: Screen against P. berghei liver stage (PbLuc), transformed with Luciferase, at 10uM. In kind it is functional, HepG2. Particulars: tested at 10 uM.
With `Cc1cnc(CN2CCCC2c2cnn(C)c2)cn1` (stereo not drawn), the INHIBITION worked out at -11.4%.
As for `COc1ccccc1N1CC(NC(=O)c2cc(C(C)C)nn2C)CC1=O` (stereo not drawn), the INHIBITION amounted to 69.4%.
Take `CS(=O)(=O)N1CCCC(n2nnn(-c3ccccc3)c2=O)C1` (stereo not drawn): the INHIBITION is reported as 17.55%.
As for `Cn1cccc1C(=O)N1CCCCC1c1[nH]ncc1S(C)(=O)=O` (stereo not drawn), the INHIBITION amounted to 4.08%.
As for `NC(=O)NC(=O)C(c1ccccc1)N1CCN(Cc2ccc(Cl)s2)CC1` (stereo not drawn), the figure is 50.4%; as for `Cc1ncsc1CCN(C)Cc1ccc(CO)o1`, 57.6%.
Regarding `CNc1cc2c(nn1)CCN(C(=O)c1ccc3c(c1)CCC3)C2`, the INHIBITION is 27.4%.
The value for `COC[C@]1(O)CCN(Cc2cnc(N3CCOCC3)nc2)CC1(C)C` was 32.3%; that for `CCNC(=O)[C@@H]1CCCN1C(=O)c1cccc(CCC(C)(C)O)c1` was -26.8%; that for `Cc1noc(C2CN(Cc3ccc4c(c3)CCO4)C2)n1` was -5.01%.
The value for `CCn1ccnc1CN(C)C(=O)Cn1ccc2ccccc2c1=O` was 3.04%.
Regarding `CC(=O)c1ccc(OCC(C)O)cc1O` (stereo not drawn), the INHIBITION turned out to be 47.1%.
The value for `Cc1nc(Cn2c(=O)cnc3ccccc32)n(C)n1` was 17.6%.
On to `CC(C)CC(C)N(C)C(=O)c1nc(S(C)(=O)=O)n2ccccc12` (stereo not drawn), for which the INHIBITION worked out at 1.8%.
On to `COCC(=O)N1CC(c2csc(NC(C)=O)n2)C1`, for which the INHIBITION was 2.71%.
As for `CC(C)c1noc(CN(CCC2CCCCC2)CC(N)=O)n1`, the figure is 34%; as for `CCN1CCCC1CN(Cc1ccon1)CC1CCN(CCOC)CC1` (stereo not drawn), 81.2%; as for `O=C(c1cccc2cccnc12)N1CCCC(n2ccnc2)C1` (stereo not drawn), 17.02%.
As for `COCCS(=O)(=O)Nc1ccc(-n2cncn2)c(F)c1`, the figure is 56.5%; as for `CC(C)n1cnc2c1C(C(=O)N1CCCC1)N(CC1CC1)CC2` (stereo not drawn), 13.7%; as for `COc1ccccc1CC(=O)N1CCC(NCc2ccccn2)CC1`, 46.3%.
The value for `OCCOc1cc(F)ccc1NCc1cccc(F)c1F` was 54.5%.
For the compound `N#Cc1ccc(CN2CCN(C(=O)c3cc(C4CC4)[nH]n3)CC2)cc1`, the INHIBITION was 84.2%.
The value for `NC(=O)C(NCc1cccs1)c1ccccc1` (stereo not drawn) was 60.1%; that for `Cc1nnc(N2C[C@H](OCC3CCCC3)[C@H]3OCCC[C@H]32)s1` was -34.7%.
As to `Cc1cccc(-n2ncc3c2CCCC3NCc2cccc(O)c2)c1C` (stereo not drawn), the INHIBITION was 31.9%.
`COCC1CN(Cc2ccc(OC)cc2)Cc2nn(C)cc21` (stereo not drawn): the INHIBITION is given as 93.3%.
`CC(C)n1nnc2c(sc3nc(N4CCOCC4)c4c(c32)CCC4)c1=O`: the INHIBITION came to 28.6%.
The value for `Cc1nn(C2CCS(=O)(=O)C2)c(O)c1Cc1ccccc1` (stereo not drawn) was 36.9%.
On to `c1ccc(CCN2CCOC(CNc3cccnn3)C2)nc1` (stereo not drawn), for which the INHIBITION came to -71.2%.
The value for `Cc1cc(Oc2ccccc2C)nc(C2CCCN2)n1` (stereo not drawn) was 4.41%; that for `CS(=O)(=O)N1CC2(CCN(C3COC3)C2)Cc2ccccc21` (stereo not drawn) was 55.7%.
In the case of `CN(Cc1cnccn1)S(=O)(=O)N1CCCC1c1ccco1` (stereo not drawn), the INHIBITION worked out at 4.3%.
As for `Cc1nc(CCCNC(=O)c2c(F)cc(F)cc2F)n[nH]1`, the figure is 33.7%; as for `O=C(c1ccccn1)N1C[C@H]2CC[C@@H](C1)N(C(=O)CCc1ccsc1)C2`, -16.5%.
As for `C1CN(CC2CCOCC2)Cc2c(COCC3CC3)nnn2C1`, the figure is 8.03%.
As for `CN(C)Cc1cc(C2CCCN(S(=O)(=O)c3cccc(Cl)c3)C2)nn1C` (stereo not drawn), the INHIBITION was -14.2%.
The value for `Cc1nc(O)ccc1C(=O)N1CCCC1c1nc(-c2ccccc2)n[nH]1` (stereo not drawn) was 69.8%.
With `CN(C)c1cccc(C(=O)N2CCCSCC2CN2CCCC2)c1` (stereo not drawn), the INHIBITION is 11%.
As for `CC(C)(C)c1ccc(OCC(=O)O)c(CN2C[C@H]3CC(O)C[C@H]3C2)c1` (stereo partly drawn), the figure is 40.55%; as for `CC(=O)Nc1ccc(SCC(O)COCc2ccc3c(c2)OCO3)cc1` (stereo not drawn), 25.8%; as for `CC(C)C(=O)N1CCC2(CC1)COCCN2Cc1ccc(F)cc1`, 63.7%.
As for `CCC(CO)N(Cc1cccnc1)C(=O)c1ccoc1C` (stereo not drawn), the figure is 3.13%.
As for `CC1CN(C)c2ccccc2CN1C(=O)c1cscn1` (stereo not drawn), the figure is -4.15%; as for `CC(C)CCN1C2(CCN(C(=O)C3(C)CC3)C2)c2ccccc2S1(=O)=O` (stereo not drawn), 6.55%; as for `Cc1nc(CN2CCN(CCOc3ccc(C(C)C)c(C)c3)CC2)no1`, 25.1%.
Consider `O=C([C@H]1CC[C@@H]2[C@@H](CCN2Cc2ccc(F)cc2)O1)N1CCCO1`, for which the INHIBITION is given as -11.6%.
As for `c1ccc2oc(CCCN3CCCC3c3noc(C4CC4)n3)nc2c1` (stereo not drawn), the figure is 9.54%.
`Cc1ccc2c(n1)N(CCN(C)C)CCN(C(=O)c1ccsc1)C2`: the INHIBITION is listed as 40.4%.
The value for `CCN(CC)C(=O)c1nnsc1-c1ccccc1` was 7.25%; that for `Cc1cnc(N)c(C(=O)C2CCN(C(=O)c3cnc(C)cn3)CC2)c1` was -20.2%.
In the case of `CCn1cnnc1CNc1nc(C)nc2scc(CC(C)C)c12`, the INHIBITION was determined as 44.3%.
As for `CC(=O)N1CCC(c2cccc(NC3CCOCC3)n2)CC1`, the figure is 11.8%.
For the compound `CCc1nn(C)c2[nH]nc(NC(=O)c3cccnc3OCC(C)C)c12`, the INHIBITION is on record as 47.4%.
As for `CC(=O)c1cccc(OCCCC(=O)N(C)Cc2cnc(C)s2)c1`, the figure is 55.4%; as for `Cc1csc(CNc2nc3c(s2)c(C)nn3C)n1`, 8.03%.
As for `COCC(=O)N1C[C@H]2CNC[C@@]2(C(=O)NCc2cccc3[nH]ccc23)C1`, the INHIBITION was 13.1%.
On to `Cc1cccn2cc(CN3CCCC(c4noc(C5CC5)n4)C3)nc12` (stereo not drawn), for which the INHIBITION is -48.6%.
Regarding `Cc1ccc(CN(C)Cc2cnc(N3CCOCC3)s2)o1`, the INHIBITION was found to be 35.8%.
Turning to `O=C(c1ccc2c(c1)OCO2)N1CCCSCC1CN1CCCC1` (stereo not drawn), the INHIBITION is 3.16%.
As for `CN(C)C(=O)CN1CCc2ncnc(N(C)C)c2CC1`, the figure is 3.17%; as for `COCc1ccccc1CNC(=O)CN1CCCC1c1noc(C)n1` (stereo not drawn), -1.05%; as for `CC(C)(CO)NCc1ccc(OCc2ccc3c(c2)OCCO3)cc1`, 13.5%.
As for `CSc1ncccc1C(=O)NCc1ccc(N(C)C)cc1`, the figure is -25.1%.
The value for `c1cnn(Cc2nnc3n2CCCN(c2nccs2)C3)c1` was 53.9%; that for `N#Cc1cccnc1OC1CCN(C(=O)NCc2ccccc2)CC1` was 52.6%; that for `CC(C)COC(=O)N1CC(=O)N(Cc2ccco2)CC(O)C1` (stereo not drawn) was 47.2%.
On to `CCc1nc(C)sc1CN1CC[C@@](O)(C2CC2)[C@H](C)C1`, for which the INHIBITION was 29.7%.
Regarding `COc1cc(N(C)Cc2cc(C(C)(C)C)n[nH]2)ncn1`, the INHIBITION is -45%.
The value for `CN(Cc1cccc(F)c1)C(=O)c1cc2c([nH]c1=O)CCCC2=O` was 8.535%.
The value for `CCC(NC(=O)C(C)(C)C)c1ccccc1C` (stereo not drawn) was 32.9%; that for `Cc1c(NC(C)C(C)C)cccc1C(=O)NCc1cnn(C)c1` (stereo not drawn) was 29.3%.
As for `CC(C)c1nc(C2CCCN2C(=O)c2nccnc2N)no1` (stereo not drawn), the figure is 61.1%; as for `CCS(=O)(=O)N1C[C@H]2CN(Cc3cccc(F)c3)C(=O)[C@H]2C1`, 3.58%; as for `CC(C)CN1C(=O)C2(CCN(CC3CCOCC3)C2)c2ccccc21` (stereo not drawn), 71.9%.
`CCOc1ccc(OCC(O)CN2CCN(S(C)(=O)=O)CC2)cc1` (stereo not drawn): the INHIBITION is -67.3%.
For the compound `CC(=O)N1CCCN(C(C)c2ccc(Br)cc2)CC1` (stereo not drawn), the INHIBITION amounted to -19.2%.
For the compound `Cn1ncc(N2CCC(CNC(=O)[C@@H](N)C3CCCCC3)CC2)cc1=O`, the INHIBITION was 8.53%.
As for `CCOc1ccnc(NCc2nc(C)cc(C(F)(F)F)n2)n1`, the figure is 52.9%; as for `O=C(c1cccs1)N1CCN(CC2CC2)c2ncccc2C1`, -22.5%; as for `CCc1nc(C)c(C(=O)N2CCCC(c3noc(C)n3)C2)s1` (stereo not drawn), 45.4%.
As for `COCCOc1ccccc1C(=O)NCCN(C)C(C)C`, the figure is 4.52%; as for `CC(=O)c1nn(-c2cccc(Cl)c2)c(C)c1C(C)=O`, 12.3%.
`COc1ccc(C)cc1CNC(=O)C1=NN(c2ccccc2)C(=O)CN1`: the INHIBITION is reported as -174%.
As to `Cc1ccc(CNCc2ccc(-n3nc(C)cc3C)nc2)cc1`, the INHIBITION amounted to 72.2%.
Regarding `CC(C)CN1C[C@H]2CCN(c3ncccn3)CC[C@H]2S1(=O)=O`, the INHIBITION worked out at -14.9%.
The value for `Cc1cc(N2CCC(c3n[nH]c4nccnc34)C2)ncn1` (stereo not drawn) was -4.51%; that for `Cc1cncc(C2CCN(C(=O)c3ccc(-n4cccn4)nc3)CC2)n1` was -35.5%; that for `CCc1n[nH]c(C2CN(C(=O)c3ncoc3CC)CCO2)n1` (stereo not drawn) was -19.9%.
As to `Cc1nc(N2C[C@@H](CN3CCCCC3)[C@@H](CO)C2)c2sccc2n1`, the INHIBITION came to 46.4%.
As for `CCN(CC)S(=O)(=O)N1CCCC(c2nccn2Cc2cccnc2)C1` (stereo not drawn), the figure is 15.2%.
On to `CCn1ncc2c1CCCC2NCc1cccc2c1OCO2` (stereo not drawn), for which the INHIBITION is recorded as 33.8%.
`COc1cccc(-n2cc(-c3ccnc(N[C@H](CO)C(C)C)n3)cn2)c1`: the INHIBITION came out at 5.8%.
The value for `O=C1COC2(CCN(Cc3ccco3)CC2)CN1` was 27.6%; that for `CN(Cc1ccncc1)C(=O)NC1CCS(=O)(=O)C1` (stereo not drawn) was -4.12%.
The value for `c1coc(CN2CCCn3c(nnc3Cn3cccc3)C2)c1` was 45.4%; that for `CCN1CCCC1CNC(=O)CCSc1ccc2c(c1)OCCO2` (stereo not drawn) was 38.5%; that for `Cc1nn2c(NC(=O)CSc3nccn3C)csc2nc1=O` was 50.8%.
On to `COc1ccc2c(ccn2CCC(=O)Nc2n[nH]c(C(C)C)n2)c1`, for which the INHIBITION was -45.5%.
As for `CNc1ccnc(NCCC(=O)Nc2ccccc2C)n1`, the figure is 28.4%.
As for `CC(=O)N1CCOC2(CCN(C(=O)C3CC3)CC2)C1`, the figure is 85.6%; as for `CS(=O)(=O)N[C@@H]1CCO[C@]2(CCN(C(=O)c3cnccn3)C2)C1`, 32.4%; as for `O=C(c1cscn1)N1CCC2(CN(Cc3ccncc3)C2)C1`, 24.9%.
